From PubChem
Hits are enriched below; roughly 3.3% of the tested compounds scored in any of these assays.
WRN helicase inh = qHTS for Inhibitors of WRN Helicase; AID 651768, 2012; Potency, µM (top dose mostly 114 µM), for inactives: at the top dose activity change, negative = inhibition, usual class: inhibitors; Bifunctional 3'-5' exonuclease/ATP-dependent helicase WRN (Homo sapiens), Q14191; WRN helicase unwinding, fluorescent forked duplex, kinetic; actives 0.46% (n = 360,000); further: potency means the concentration at half of the fitted maximal effect; nearly all actives have a fitted effect of over 55% in size
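Kinetic fluorescence helicase assay: unwinding of a quenched forked DNA duplex (100 nM final) with 2 mM ATP final raises red fluorescence (525/598 nm). Compounds sat 15 min at room temperature with 20 nM WRN beforehand.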
USP2a inh = qHTS Assay for Inhibitors of Ubiquitin-specific Protease USP2a Using CHOP2 as the Reporter. Ubiquitin carboxyl-terminal hydrolase 2 (Homo sapiens), O75604. USP2 core, Ub-CHOP2 coupled fluorogenic reporter, 485/531. Potency, µM (series often up to 38.3 µM), for inactives: top-dose activity change, negative = inhibition, usual class: inhibitors. actives 0.01% (n = 330,000);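 further: potency means the concentration at half of the fitted maximal effect; plate controls were DMSO wells for no effect and full inhibition by NEM control for full effect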
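Deubiquitinase activity read as fluorescence (485/531 nm) after Ub-CHOP2 cleavage activates the enterokinase reporter on its substrate; USP2 core 10nM, Ub-CHOP2 and substrate 25nM each, 30min compound preincubation then 60min RT; data normalized to NEM, curves fitted.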
USP1 inh = Inhibitors of USP1/UAF1: Primary Screen. Ubiquitin carboxyl-terminal hydrolase 1 (Homo sapiens), O94782. recombinant USP1/UAF1, Ub-Rhodamine cleavage fluorescence. Potency, µM (series often up to 57.1 µM), without a hit: at the highest dose activity change, negative = inhibition, most hits filed as inhibitors. actives 0.23% (n = 390,000); further: potency means the concentration at half of the fitted maximal effect; nearly all actives have a fitted effect of over 60% in size
Target sequence (O94782 whole entry, looked up): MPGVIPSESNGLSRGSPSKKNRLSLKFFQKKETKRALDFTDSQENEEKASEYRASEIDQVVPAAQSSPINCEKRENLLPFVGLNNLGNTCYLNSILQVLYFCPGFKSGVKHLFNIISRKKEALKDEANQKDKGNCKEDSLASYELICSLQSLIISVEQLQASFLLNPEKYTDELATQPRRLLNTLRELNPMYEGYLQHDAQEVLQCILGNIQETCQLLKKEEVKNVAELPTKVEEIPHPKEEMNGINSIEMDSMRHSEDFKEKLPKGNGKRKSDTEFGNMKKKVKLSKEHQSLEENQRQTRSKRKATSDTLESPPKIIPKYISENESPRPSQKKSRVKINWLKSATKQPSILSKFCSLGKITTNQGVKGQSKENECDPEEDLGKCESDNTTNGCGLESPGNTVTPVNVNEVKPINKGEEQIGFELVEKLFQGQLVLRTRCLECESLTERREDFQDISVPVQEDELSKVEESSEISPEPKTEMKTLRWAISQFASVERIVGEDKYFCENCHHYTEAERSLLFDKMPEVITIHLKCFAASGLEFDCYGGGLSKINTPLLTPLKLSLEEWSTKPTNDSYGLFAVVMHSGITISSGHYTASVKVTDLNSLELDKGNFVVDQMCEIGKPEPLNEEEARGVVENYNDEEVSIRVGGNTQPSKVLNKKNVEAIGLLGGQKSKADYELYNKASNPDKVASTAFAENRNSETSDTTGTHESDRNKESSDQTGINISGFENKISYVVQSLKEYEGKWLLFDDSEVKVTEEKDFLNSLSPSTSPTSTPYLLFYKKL
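Step one: compound is pinned into 1nM USP1/UAF1 in HEPES pH 7.8 buffer with TCEP. Step two: 15 min room-temperature incubation. Step three: Ub-Rho (150nM final) starts cleavage, tracked by fluorescence over six one-minute reads.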
PLK1 PBD inh = qHTS for Inhibitors of PLK1-PDB (polo-like kinase 1 - polo-box domain): Primary Screen; Plk1 PBD binding of FITC phosphopeptide, fluorescence polarization; Potency, µM, for inactives: max response, negative = inhibition, usual class: inhibitors; Serine/threonine-protein kinase PLK1 (Homo sapiens), P53350; AID 720504, 2013; actives 2.8% (n = 360,000); further: potency means the concentration at half of the fitted maximal effect; series mostly up to about 57 µM; nearly all actives have a fitted effect of over 65% in size
PI5P4Ka inh = qHTS for Inhibitors of phosphatidylinositol 5-phosphate 4-kinase (PI5P4K); Phosphatidylinositol 5-phosphate 4-kinase type-2 alpha (Homo sapiens), P48426; PI5P4Kalpha enzyme, ADP-Glo luminescence, 60 min; hits give low values; max response, %; actives 1.2% (n = 330,000); AID 652105, 2013; active means max response of -50% or lower; inconclusive means between -30% and -50%; inactive means -30% or higher; further: value at the top dose of about 77 µM
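ADP-Glo luminescence end-point read after a 60 min room-temperature kinase reaction of PI5P4Kalpha plus substrate, initiated with ATP at 5 microM final. Buffer: 0.038 M HEPES pH 7.4, EGTA, 0.1% CHAPS, 5% DMSO.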
An asterisk follows results filed as active; ? = inconclusive; . = no result shown; ! = not confirmed by another sample; [ ] = remark or other dose. Unless noted, the call rests on the fitted dose curve; in most records, active means well fitted curve in the direction sought with a large enough effect; inconclusive means small, poorly fitted or top-dose-only effect, or another doubt; inactive means no such curve, though single readings can be large; an effect the other way counts as inactive or inconclusive. Unless noted, on the % scale 0 is the no-effect control and ±100 the full control effect.

SMILES | WRN helicase inh | USP2a inh | USP1 inh | PLK1 PBD inh | PI5P4Ka inh
Cc1cc(C)c2c(=O)nc(SCc3ccccc3C)n(C3CC3)c2n1 | . | . | -8.5% | . | .
CC1CCc2c(sc3nnn(CC(=O)Nc4ccccc4Cl)c(=O)c23)C1 (centres undefined) | . | . | -18.8% | . | .
COc1cccc(NC(=O)c2csc3c2CCCCC3)c1 | . | . | -16.4% | . | .
Cc1cc2nc3c(=O)[nH]c(=O)[nH]c3nc2c([N+](=O)[O-])c1N | 50.1µM* | ? | ? | 13.4µM* | -76.4*
O=C(O)CCCn1cc(NC(=O)c2cc(F)c(F)cc2Cl)cn1 | 0.6%[57.1 µM] | 1.9% | -8.7% | 8.44µM* | -19.1
CCc1ccccc1NC(=O)c1noc2c1CC(C(C)(C)C)CC2 (centres undefined) | . | . | -8.9% | . | .
O=C(NC1c2ccccc2-c2ccccc21)c1ccco1 | 9.1% | -0.7% | -21.2% | 21.2µM* | -7.6
Cc1ccc(N=Cc2cc(Br)cc(Cl)c2O)cc1 | -4.6% | 2.3% | ? | -27.0% | -20.1
O=[N+]([O-])c1ccccc1/C=C/C=N/Nc1nc(N2CCCCC2)nc(N2CCCCC2)n1 | -1.2% | 1.4% | -2.7% | 26.7µM* | 0.8
COc1ccc(N(CC(=O)Nc2cccc(C(C)=O)c2)S(=O)(=O)c2ccccc2)c(OC)c1 | . | . | -8.4% | . | .
CC1=CC(=O)C=C(C)C1=NOC(=O)c1cccc([N+](=O)[O-])c1 | -27.2% | 4.0% | -25.2% | 9.47µM* | -1.5
C#CCOc1c(/C=C\c2nc(O)c([N+](=O)[O-])c(=O)[nH]2)cc(Br)cc1OC | -1.0%[11.6 µM] | -1.7% | -9.3% | -10.9% | -67.9*
CCCCNC(=O)c1sc(=S)n2c1[nH]c(=O)c1ccccc12 | ? | -3.9% | -13.2% | 26.7µM* | -0.8
CCCC(C)c1nnc(NC(=O)C2CCCO2)s1 (centres undefined) | -6.5% | 3.2% | -13.3% | 29.9µM* | .
CC(C)Cn1c(=O)c2ccccc2n2c(CCC(=O)NC(C)c3ccccc3)nnc12 (centres undefined) | . | . | -8.4% | . | .
CC(=O)N1c2ccc(S(=O)(=O)NCC3CCC(C(=O)Nc4ccccc4C)CC3)cc2CC1C (centres undefined) | . | . | -13.5% | . | .
CCc1nnc(NS(=O)(=O)c2ccc(NC(=S)NC(=O)/C=C/c3ccccc3)cc2)s1 | ? | 1.6% | -10.8% | ? | ?
CCOC(=O)c1noc2ncnc(N3CCN(c4ccccc4OC)CC3)c12 | . | . | -10.9% | . | .
Cc1cc(C)cc(-n2c(SCC(=O)NC3CCCCC3)nc3c([nH]c4ccccc43)c2=O)c1 | . | . | -26.5% | . | .
CCOc1ccc(-c2nc(Cn3c(=O)cc(-c4ccccc4)c4c(C)nn(C)c43)c(C)o2)cc1OC | . | . | -14.9% | . | .
COc1ccc(S(=O)(=O)CC(=O)c2cc3cccc(C)c3oc2=O)cc1 | -27.6% | -0.4% | -23.3% | 26.7µM* | ?
N#CC(=Cc1ccc(-c2ccccc2)cc1)C(=O)c1ccccc1 | -15.5%[57.1 µM] | . | . | 1.5µM* | -1.0
Fc1cccc(CNc2ncnc3ccc(-c4ccccc4Cl)cc23)c1 | . | -6.3% | . | . | .
CCOC(=O)c1sc(=S)n(C)c1N | -2.4% | -1.4% | -19.4% | -1.8% | 6.1
Nc1nc(N)c2cc([N+](=O)[O-])ccc2n1 | -32.3% | . | -8.3% | -5.7% | -21.8
SMILES | WRN helicase inh | USP2a inh | USP1 inh | PLK1 PBD inh | PI5P4Ka inh
Cc1ccc(C(=O)N/C(=C\c2ccc(-c3ccccc3[N+](=O)[O-])o2)C(=O)NCCCN2CCOCC2)cc1 | 15.9% | -0.3% | ? | 26.7µM* | -6.0
CCCCN(C(=O)NC(=O)C1=C(N2CCOCC2)/C(=C/c2ccccc2)CC1)S(C)(=O)=O | -10.3% | 2.6% | 0.4% | 33.6µM*! | .
Cc1cccc(-n2cc(-c3ccccc3)c3c(NC(C)C)ncnc32)c1 | . | . | -16.0% | . | .
O=C(NCc1ccco1)c1cccnc1Cl | -32.1%[57.1 µM] | 1.6% | -18.1% | 2.3% | -5.8
COc1cc(/C=C2/C(=O)N(c3ccc([N+](=O)[O-])cc3)N=C2N2CCOCC2)ccc1O | 2.2% | 10.1% | -12.4% | 10.6µM* | -14.2
O=C(NC1CCCCC1)c1sc(=S)n2c1[nH]c(=O)c1ccccc12 | 50.1µM* | 3.4% | -19.0% | 23.8µM* | 35.6
O=C(Nc1cc(S(=O)(=O)Nc2ccc(Cl)cc2)ccc1N1CCCCC1)c1ccc(F)cc1Cl | -19.9% | 0.0% | -26.7% | 9.47µM* | 1.3
O=C(COc1ccccc1-c1nc(-c2ccccc2)no1)Nc1ccc([N+](=O)[O-])cc1 | . | . | -10.9% | . | .
Cc1cc(Cl)c2oc(C(=O)N(C)C3CCOC3)c(C)c2c1 (centres undefined) | -7.1% | -1.4% | -6.5% | 3.36µM* | -22.5
O=c1c2cc(F)ccc2sn1-c1ccccc1Cl | 3.4% | . | -21.0% | 2.67µM* | -84.0*
CCOc1ccccc1C(=O)N(Cc1ccc(C)o1)C1CCS(=O)(=O)C1 (centres undefined) | 0.5% | 2.8% | -17.7% | 18.9µM* | -14.0
CN(C)c1ccc(C=C2SC(=S)NC2=O)cc1 | ? | . | ? | 72.4% | -13.7
CCOC(=O)C1CCN(C(=O)Cn2nc(CC)n3cccc3c2=O)CC1 | 4.9% | 1.7% | -29.2% | 26.7µM* | -11.0
Nc1nc(SCC(=O)Nc2cccnc2Cl)n[nH]1 | 9.7% | 1.6% | -14.3% | 11.9µM* | ?
CC(C)c1cnc2c(c1SCC(=O)N1CCCCC1)c(=O)n(C)c(=O)n2C | . | . | 8.2% | . | .
CC(=O)Nc1ccc(Nc2nc(C)c([N+](=O)[O-])c(Nc3ccc(NC(C)=O)cc3)n2)cc1 | -2.5% | -1.3% | -10.6% | 3.4% | -3.4
CC1=NOC(=O)/C1=C/c1ccc(O)cc1 | ? | -0.9% | -18.1% | 9.47µM* | -5.4
CCOc1ccc(C(=S)N2CCCC2)cc1 | 6.9% | -1.3% | -15.3% | -3.9% | 6.4
Cc1ccc(N2C(=O)c3cccc4c(C(=O)O)ccc(c34)C2=O)cc1 | . | 1.3% | . | -3.9% | .
CCOc1cc(/C=C2\C(=O)N(c3ccc(C(N)=O)cc3)N=C2C)ccc1OC(=O)c1cccs1 | ? | -0.6% | -19.6% | ? | -25.2
O=C(CNC(=O)c1ccccc1)OCCOc1cccc(Cl)c1 | 0.9% | -0.9% | -20.5% | 1.6% | 6.2
CC(=O)N1c2ccc(S(=O)(=O)N3CCCCC3)cc2CC1C(=O)Nc1ccc(F)cc1C (centres undefined) | 4.0% | -1.0% | -14.5% | 26.7µM* | -6.3
CC(C)(C)OC(=O)N1CCC[C@H]1C(=O)NCc1ccc(Cl)cc1Cl | 3.2% | 3.8% | -10.7% | 26.7µM* | 7.6
O=C(CSc1nc(-c2ccccc2)nc2c1Cc1ccccc1O2)Nc1ccccc1 | . | 0.0% | . | . | .
Cc1c(-c2ccccc2)n(-c2ccc(Cl)cc2)c2nc3c(c(=O)n(C)c(=O)n3C)n12 | . | . | -4.7% | . | .
CCS(=O)(=O)N1CCc2cc(C(=O)Nc3cc(C(F)(F)F)ccc3Cl)ccc21 | . | . | -12.8% | . | .
COc1ccccc1C(=O)NC(=O)CSc1nnc(N)s1 | -13.5%[11.6 µM] | 4.5% | -20.8% | -25.5% | -59.6*
